Compound activity (PubChem)
Sampled rows, rich in hits. Any-hit rate of the full collection: about 2.2%.
aSyn UTR inh – MLPCN primary screen, SNCA 5' untranslated region. alpha-synuclein 5'UTR reporter, inhibitor activity. inhibition, % (tested at 7.5 µM). 300,000 tested, 0.82% active; in the data active means inhibition above about 60%;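 further: H4 neuroglioblastoma cells stably carrying SNCA 5'UTR luciferase fusion; 0% = DMSO wells and 100% = positive control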
Ba/F3 V617F tox – reduced viability of JAK2V617F-dependent Ba/F3 cells, primary screen, JAK2V617F inhibitor project, cell-based, Ba/F3 EpoR-JAK2V617F, luminescence | 220,000 tested, 1.1% active | inhibition, % at 5.6 µM | ATP luminescence;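 active means inhibition above the campaign mean plus 3 SD over all tested compounds, cut at about 24% in these data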;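 further: cytokine-independent growth of Ba/F3 cells driven by EpoR plus mutant JAK2; 0% = DMSO-treated cells and 100% = JAK inhibitor I control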
IEC-6 tox – cytotoxicity in IEC-6 intestinal epithelial cells, primary screen, cytotoxicity control for KLF5 inhibitor project, cell-based, luminescence; 290,000 tested, 0.78% active; IEC-6 cytotoxicity, luminescence viability; inhibition, % at 5 µM; in the data active means inhibition above about 22%;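 further: 0% = plate median of test compound wells and 100% = cytotoxic reference compound wells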
KLF5 inh – KLF5 expression inhibitors, primary screen, DLD-1 cells, luminescence. 290,000 tested, 0.23% active. DLD-1 KLF5 promoter-luciferase reporter. inhibition, % at 5 µM;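 active means inhibition above a per-plate limit of that plate's mean compound inhibition plus 3 SD, cut at about 60% in these data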;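 further: 0% = DMSO wells and 100% = LY294002 at 200 µM; higher means less KLF5 promoter-driven luciferase light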
BaF3 parental – parental Ba/F3 cell viability inhibition, counter-screen for JAK2V617F inhibitor project, murine pro-B, CellTiter-Glo luminescence; CellTiter-Glo ATP luminescence; inhibition, % at 5.6 µM; 220,000 tested, 1.1% active; AID 1486, 2009;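 active means inhibition above a per-campaign cutoff, the mean inhibition of all tested compounds plus 3 SD, cut at about 27% in these data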;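 further: 0% = DMSO wells and 100% = JAK Inhibitor I control wells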
APP transl inh – inhibitors of APP translation via 5'UTR reporter, primary screen, APP 5'UTR luciferase, SH-SY5Y cells. SH-SY5Y APP 5'UTR-luciferase reporter, luminescence. inhibition, % at 2 µM. 190,000 tested, 0.82% active;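 active means inhibition above a set limit, derived from the sample mean plus 3 SD, cut at about 45% in these data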
Active calls of the source: *; . = no result given.

SMILES	aSyn UTR inh	Ba/F3 V617F tox	IEC-6 tox	KLF5 inh	BaF3 parental	APP transl inh
Cc1ccc(S(=O)(=O)Nc2cccc3ncccc23)s1	27	3	94*	24	4	56*
Cc1ccc(C)c(NC(=S)N=Nc2c(O)n(C)c3ccc(S(=O)(=O)N4CCOCC4)cc23)c1	78*	-3	-12	-17	4	25
CN(C)CCCNC(=O)c1ccccn1	11	-4	2	7	1	-3
Cc1ccc(-n2nc(C)c3c2OC(N)=C(C#N)C3c2ccccc2F)cc1 (stereo not given)	10	3	-2	-24	8	47*
Cc1c(NC(N)=O)c(=O)n(-c2ccccc2)n1C	-9	1	4	5	80*	6
COCCNc1c2c(nc3c(-c4ccccc4)c(C)nn13)CCCC2	37	1	-2	-11	8	11
O=S(=O)(Nc1ccc(N2CCOCC2)cc1)c1ccc(F)cc1	6	2	-6	-6	90*	10
Cc1nc2sc(-c3ccccc3)cc2c(=O)n1-n1cccc1	-189	1	3	-165	5	-142
COc1ccc([N+](=O)[O-])cc1N(CC(=O)NCCSc1ccc(C)cc1)S(C)(=O)=O	-6	3	-2	-28	-3	4
CCOc1ccc(S(=O)(=O)NCc2ccncc2)cc1NC(=O)c1ccccc1F	-4	.	3	-16	.	.
Cc1cc(N2CCN(c3ccc([N+](=O)[O-])c4cccnc34)CC2)c2ccccc2n1	84*	1	-17	-23	1	18
C=CCn1c(C)cc(C2=NNC(=NC(C)(C)C)SC2)c1C	89*	2	1	-27	0	-128
CCc1nnc(NC(=O)C(NC(=O)c2ccccc2Cl)C(C)C)s1 (stereo not given)	8	0	-2	14	1	10
CCOC(=O)C1=C(c2ccccc2)N=C2SCC(=O)N2C1c1cccc(OC)c1 (stereo not given)	-6	1	-1	-28	3	61*
O=C(N/N=C/c1cccnc1)c1ccc(NC(=O)C(c2ccccc2)c2ccccc2)cc1	111*	2	-5	-23	2	70*
COc1ccc(C2=[N+](C)CCn3cccc32)c(OC)c1	-6	77*	7	-4	67*	2
COc1cc(/C=C2\NC(=S)NC2=O)ccc1OCc1cccc(C(=O)O)c1	-10	.	2	-156	.	.
CCOC(=O)c1ccc(NC(=O)c2cccc(S(=O)(=O)N3c4ccccc4CC3C)c2)s1 (stereo not given)	83*	6	11	-20	10	-22
O=C1C(C=NCc2ccncc2)=C(O)c2ccccc21	-4	-5	0	-45	2	-17
COc1ccc(-c2cc3nc(C)cc(-c4ccc(OC)cc4)n3n2)cc1	-2	.	2	-3	.	.
Oc1ccc(N=Nc2ccc3c(c2)OCCO3)c2cccnc12	104*	-1	-7	-6	2	35
Cc1cc(C)cc(NC(=O)/C(C#N)=C/c2cn(CC(=O)NCc3ccco3)c3ccccc23)c1	111*	1	0	-33	7	25
O=C1c2cccc3cccc(c23)C(=O)N1Cc1cccnc1	14	4	4	9	-4	.
O=C(CN(C(=O)c1csnn1)c1cccc(C(F)(F)F)c1)NCc1ccc(F)cc1	9	.	-3	12	.	.
CC(=O)n1cc(N(C(=O)CCl)c2ccc(C)cc2)c2ccccc21	89*	99*	23*	-7	28*	.
SMILES	aSyn UTR inh	Ba/F3 V617F tox	IEC-6 tox	KLF5 inh	BaF3 parental	APP transl inh
CCn1c2ccccc2c2cc(NC(=O)CSc3nnc(-c4ccccc4)o3)ccc21	-155	-3	9	-28	1	58*
Cc1ccc(/C=N\NC(=O)CNC(=O)C23CC4CC(CC(C4)C2)C3)o1	-12	.	-8	-36	.	.
Cc1nc2ccccc2n1-c1nc(-c2ccco2)cc(C(F)(F)F)n1	90*	2	-2	-2	8	38
O=C(COC(=O)c1cc([N+](=O)[O-])ccc1N1CCOCC1)Nc1ccc(Cl)cn1	-8	.	-1	16	.	.
CC(C)(C)OC(=O)NC1CC2CCCC(C1)N2Cc1ccccc1 (stereo not given)	1	.	2	-44	.	.
COc1cccc(C(=O)COC(=O)CCCC(=O)NC2CCCCC2)c1	-1	.	-12	-44	.	.
CCO/N=C/c1ccc(OC)c(Oc2nc(OC)cc(OC)n2)c1	10	-4	-6	-20	3	-36
Cc1ccc(NC(=O)c2ccc(CNS(=O)(=O)c3cccc(C(F)(F)F)c3)cc2)cc1	12	4	5	-21	33*	17
CCCCc1c(CCC)c(=N)c2ccccc2n1C	5	76*	0	-5	68*	7
O=C1C2C3c4ccccc4C(c4ccccc43)[C@@H]2C(=O)N1c1cccnc1 (stereo not given in full)	18	-2	-9	-26	4	-6
Cc1c(C(=O)N2CCOCC2)sc(NC(=O)c2ccccc2F)c1C#N	10	.	0	-15	.	.
COc1ccc(N2CC(C(=O)N/N=C/c3ccc(C)cc3)CC2=O)cc1 (stereo not given)	-23	7	16	21	5	83*
CCc1cc2c(=O)n(CCCOC)c(SCC(=O)Nc3oc(C)c4c(C)n[nH]c(=O)c34)nc2s1	-1	.	.	.	.	.
CCCCc1c(O)c2ccccc2n(CCCC)c1=O	5	0	4	-16	4	-13
Cc1ccccc1CSc1nc2[nH]ncc2c(=O)[nH]1	-13	2	6	-12	9	1
O=C(NCc1n[nH]c(=O)c2ccccc12)C1CC(=O)N(c2ccc(Cl)cc2)C1 (stereo not given)	19	.	.	.	.	.
CCOCC(O)CNc1ccccc1 (stereo not given)	2	0	1	-8	8	1
CCNS(=O)(=O)c1ccc(CCC(=O)NCc2ccncc2)cc1	17	.	3	-12	.	.
Cc1oc2ccc(OS(C)(=O)=O)cc2c1C(=O)OC(C)C	23	42*	-12	-12	85*	-25
O=C(Oc1cccnc1)c1ccco1	-10	-4	-3	-13	2	46*
Cc1ccc(NC(=O)N2CCc3ccccc32)cc1	-18	-3	5	-49	3	-170
CN(C)CCCN(Cc1ccccc1)C(=S)Nc1ccc(F)c(Cl)c1	-21	33*	-2	-32	29*	-12
COc1ccc(N=C2S/C(=C\c3ccc(C)o3)C(=O)N2CC(C)C)cc1	-12	2	2	-17	3	89*
